The text below walks through data of PubChem BioAssay AID540254 (Southern Research Specialized Biocontainment Screening …, 2011).

SMILES strings stand for the structures. The whole screen tested about 1,800 compounds, of which fewer than 10 were called active. The list is a sample of the results. Entries with a potency or affinity are not part of this list. A number with no mark means an inactive call. How the calls were made is not given here.

As a reminder, the inhibition is the change of the read-out against control, counted positive when it falls.

A short description of this experiment: antiviral activity against H1N1 influenza, dose response, cell-based, strain KY180 (AID 540254). To be noted: H1N1 KY180 influenza antiviral cell-based screen; series mostly up to 40 µM; inhibition: at the top concentration.
For `Cc1cccc2sc(NNC(=O)c3ccc(S(=O)(=O)N4CCc5ccccc5C4)cc3)nc12`, the “inhibition” value is -2.51%.

Turning to `CCOc1ccc(C(=S)NC2CCCCC2)cc1OC`, the “inhibition” value is -0.49%.

As for `c1ccc2[nH]c(CSc3nc4ccccc4o3)nc2c1`, the “inhibition” value was -1.51%.

Consider `CCCCOC(=O)Nc1ccc(S(=O)(=O)Nc2cc(C)nc(C)n2)cc1`, for which the “inhibition” value is 2.95%.

Take `Cc1cc(C(=O)N/N=C/c2c(C)[nH]n(-c3ccccc3)c2=O)n[nH]1`: the “inhibition” value was -1.12%.

Take `C=CCOc1cccc(/C=N/NC(=O)CC(=O)NC2CCCCC2)c1`: the “inhibition” value is 0.5%.

Regarding `O=C(CSc1n[nH]c(-c2ccccn2)n1)Nc1cccc(Cl)c1`, the “inhibition” value is -5.15%.

Consider `CN(C)CCCNC(=O)c1ccc(-c2cc(O)c3ncccc3c2)cc1`, for which the “inhibition” value is 0%.

In the case of `Oc1ccc(N=Nc2c(O)ccc3ccccc23)cc1`, the “inhibition” value is 0%.

For `CC1=NN(c2ccc(C)cc2)C(=O)/C1=C\C=C\c1ccccc1`, the “inhibition” value was -2.51%.

As for `Cc1ccc(C(=O)N/C(=C\c2cccc([N+](=O)[O-])c2)C(=O)NCc2ccncc2)cc1`, the “inhibition” value was 3.8%.

Regarding `CN(C)S(=O)(=O)c1ccc(NC(=O)CSc2ncnc3ccccc23)cc1`, the “inhibition” value was 3.52%.

On to `Cc1ccc(S(=O)(=O)C2(C(=O)NCc3ccc4c(c3)OCO4)CC2)cc1`, for which the “inhibition” value is 0%.

As for `O=C(Cn1cnc([N+](=O)[O-])n1)N/N=C/c1ccccc1O`, the “inhibition” value is 2.53%.

Turning to `Clc1cc2cccnc2c2ncccc12`, the “inhibition” value was -1.12%.

For `O=C(N/N=C(\Cc1ncc[nH]1)c1ccccc1)c1ccncc1`, the “inhibition” value was -1.51%.

With `CCOC(=O)Cc1nnc(NC(=O)C(CC)Sc2nncn2C)s1` (stereo not drawn), the “inhibition” value is 1.97%.

With `Cc1ccc(NC(=O)COc2cccc3ccc(C)nc23)c(Br)c1`, the “inhibition” value was 0.5%.

Turning to `COc1cccc(N=Nc2ccc3ccccc3c2O)c1`, the “inhibition” value is 2.01%.

As for `Cn1c(SCC(=O)NC2CC2)nnc1-c1ccccn1`, the “inhibition” value was 1.12%.

Regarding `COc1cc(O)c(/C=N/NC(=O)c2ccncc2)c(OC)c1[N+](=O)[O-]`, the “inhibition” value was -0.49%.

As to `COC(=O)c1c(C)oc2ccc(N(C(=O)c3ccncc3)S(=O)(=O)c3ccc4ccccc4c3)cc12`, the “inhibition” value is -0.56%.

`CC(=NNC(=S)N1CC2CCC(CC2)C1)c1nccs1`: the “inhibition” value was -3.44%.

For `CCOc1cccc(/C=N/NC(=O)c2cccnc2)c1O`, the “inhibition” value is 0%.

Turning to `O=C(N/N=C/c1cc(O)ccc1Br)c1cccnc1`, the “inhibition” value is 0%.

`COc1cccc2c(=O)n(CC(=O)Nc3ccc(F)cc3F)ccc12`: the “inhibition” value is 0%.

`CC(c1ccccc1)n1c(CO)nc2ccccc21` (stereo not drawn): the “inhibition” value was 0%.

For the molecule `O=C(Nc1nc(-c2ccccn2)cs1)c1ccco1`, the “inhibition” value is 1.51%.

On to `O=C1/C(=C/c2ccc(O)c(O)c2)SC(=S)N1Nc1ccccc1`, for which the “inhibition” value was -0.56%.

Consider `CN1CCN(c2ccc(N)cc2)CC1`, for which the “inhibition” value was -0.5%.

With `COC(=O)Cn1c(=O)c2c(nc3n2CC(C)CN3c2ccc(C)c(C)c2)n(C)c1=O` (stereo not drawn), the “inhibition” value was 0.5%.

In the case of `CCCNC(=O)COC(=O)/C=C/c1ccco1`, the “inhibition” value is -0.5%.

`CC(C)CCNC(=O)CCC(=O)NNc1nc2ccccc2c2nc(-c3ccccc3)nn12`: the “inhibition” value is -0.56%.

On to `CCOc1ccc(NS(=O)(=O)c2ccc(NS(=O)(=O)c3ccc(SC)cc3)cc2)cc1`, for which the “inhibition” value is 0.67%.

With `COc1ccc(C(C)=O)cc1COC(=O)[C@H](Cc1ccccc1)NC(=O)c1ccco1`, the “inhibition” value was 2.46%.

Consider `CC(C)CC(C(=O)OCC(=O)Nc1ncc(Cl)cc1Cl)N1C(=O)c2ccccc2C1=O` (stereo not drawn), for which the “inhibition” value was 0.56%.

For the molecule `CCN1/C(=C/c2ccc3cc(C)cc(C)c3[n+]2CC)Sc2cc(C)ccc21`, the “inhibition” value was -2.95%.

Consider `Cc1ccc(O)c(N=NC2=C(O)CC(C)(C)CC2=O)c1`, for which the “inhibition” value is -1.12%.

`Cc1cc2cc(CNC(=O)NC3CCCCC3)ccc2n1C`: the “inhibition” value is -0.56%.

Turning to `COc1ccc(C(=O)N/N=C(\C)c2ccccn2)cc1OC`, the “inhibition” value is -2.91%.

Consider `Cc1ccc(NCCCn2cnc(C(=O)Nc3ccc(C)c(C)c3)n2)cc1C`, for which the “inhibition” value is 3.93%.

Take `COC(=O)c1cc(S(=O)(=O)N2CCCCCC2)c[nH]1`: the “inhibition” value is 2.91%.

For `O=C(O)c1ccc(N2C(=O)/C(=C/c3ccc(-c4ccc([N+](=O)[O-])cc4)o3)C=C2c2ccccc2)cc1`, the “inhibition” value was 0.25%.

Turning to `O=C(N/N=C/c1cc([N+](=O)[O-])ccc1O)c1cccc(N2CCCC2=O)c1`, the “inhibition” value was 0.22%.

Take `O=C(NCc1ccccn1)C(=O)N/N=C/c1ccccc1O`: the “inhibition” value is -2.01%.

On to `CCCN1C(=O)/C(=C2\SC(N3CCCCC3)=NC2=O)c2ccccc21`, for which the “inhibition” value was -4.25%.

Turning to `CCN(Cc1ccccc1)c1ccc(N=Nc2nn(C)c(C)c2[N+](=O)[O-])cc1`, the “inhibition” value is -1.12%.

As to `CCOC(=O)N1CCN(c2c(NCCc3ccccc3)c(=O)c2=O)CC1`, the “inhibition” value was 9.34%.

As for `CCOc1ccc(-n2c(SCC(=O)Nc3ccccc3C)n[nH]c2=O)cc1`, the “inhibition” value is 1.27%.

As to `COc1cc(C=O)ccc1OCC(=O)Nc1ccc2c(c1)OCO2`, the “inhibition” value is -0.98%.

Regarding `CC1=NN(c2ccccc2)C(=O)/C1=C/c1c(O)n(-c2ccc(F)cc2)[nH]c1=O`, the “inhibition” value is 2.01%.

On to `Cc1cc(C)cc(N2C(=O)C3NN=C(C(=O)OCc4ccccc4)C3C2=O)c1` (stereo not drawn), for which the “inhibition” value is 0.5%.

With `O=C1CCC(=O)N1CCC(c1ccc(F)cc1)c1ccco1` (stereo not drawn), the “inhibition” value is 1.27%.

For the molecule `CN(C)c1ccc(N=Cc2ccco2)cc1`, the “inhibition” value was -2.91%.

For the molecule `COc1cccc(C(=O)O/N=C(\N)c2ccncc2)c1`, the “inhibition” value was -0.25%.

Regarding `Cc1ccc(NC(=O)N2CCCCCC2)cc1C`, the “inhibition” value was 0%.

Regarding `CCN(CC)CCN1C(=O)c2oc3ccc(F)cc3c(=O)c2C1c1ccncc1` (stereo not drawn), the “inhibition” value is 0%.

For the molecule `CN(CC(=O)NCc1ccccn1)S(=O)(=O)c1ccc(Br)cc1`, the “inhibition” value is 0%.

For the molecule `CC(=O)Nc1cccc(NC(=O)CSc2nn3c(=O)c(C)nnc3s2)c1`, the “inhibition” value was 0.5%.

For `Cc1ccn(CC(=O)N/N=C/c2cc([N+](=O)[O-])ccc2O)n1`, the “inhibition” value is -1.27%.

As to `Cc1cccc(NC(=O)CCN2C(=O)c3ccccc3S2(=O)=O)c1C`, the “inhibition” value is 2.53%.

On to `O=C(CN1C(=O)C2CCCCC2C1=O)Nc1nc(-c2ccccn2)cs1` (stereo not drawn), for which the “inhibition” value was -4.7%.

As to `Cc1c(N=Nc2c(O)n(Cc3ccccc3)c(=O)[nH]c2=O)c(=O)n(-c2ccccc2)n1C`, the “inhibition” value was -1.51%.

On to `C=CC(=O)Nc1ccc(N(C)c2ccnc(Nc3ccc(N4CCN(C)CC4)cc3)n2)cc1`, for which the “inhibition” value is -2.51%.

Consider `CC(=O)N(Cc1ccc(F)cc1)C1=C(NCCc2ccccc2)C(=O)c2ccccc2C1=O`, for which the “inhibition” value was -5.15%.

For `O=C(O)c1ccc(N=Nc2c(O)ccc3ncccc23)cc1`, the “inhibition” value is 0%.

On to `Cc1nc2sccn2c(=O)c1S(=O)(=O)Nc1cccc(Cl)c1C`, for which the “inhibition” value was -0.25%.

Turning to `CC(=NNC(=S)N1CC2CCC(CC2)C1)c1ccncn1`, the “inhibition” value is -2.95%.

Consider `Clc1ccc(OCc2nc(-c3ccncc3)no2)c(Br)c1`, for which the “inhibition” value is -0.56%.

With `CN1C(=O)/C(=C/c2cc(N=Nc3ccccc3)ccc2O)SC1=S`, the “inhibition” value is -5.15%.

In the case of `O=C(CSc1ccc(-c2ccccn2)nn1)Nc1ccc(F)c(F)c1`, the “inhibition” value was 0.25%.

Consider `COc1ccc(N2CCN(C(=O)CCC(=O)N3CCOc4ccc(Cl)cc43)CC2)cc1`, for which the “inhibition” value is -1.47%.

Consider `Cc1ccc2ccc3cccnc3c2n1`, for which the “inhibition” value is -2.01%.

Regarding `Cc1noc(/C=C/N(C)C)c1S(=O)(=O)N1CCCC(C(=O)NC2CCCCC2)C1` (stereo not drawn), the “inhibition” value is 2.53%.

With `COc1ccc(N=Nc2cc(OC)c(N)cc2OC)cc1`, the “inhibition” value is -1.51%.

In the case of `O=C(NC(=S)NNC(=O)c1ccccc1O)c1ccco1`, the “inhibition” value is 1.27%.

`CC1COCC(C)N1C1=C(Cl)C(=O)c2ccccc2C1=O` (stereo not drawn): the “inhibition” value is -2.95%.

On to `COc1ccccc1N1CCN(C2CCCN(C(=O)c3cccc(-c4ccco4)c3)C2)CC1` (stereo not drawn), for which the “inhibition” value is -2.46%.

On to `Clc1ccc(-c2ccc(-c3nn4c(-c5ccco5)nnc4s3)o2)cc1`, for which the “inhibition” value was -2.46%.

Turning to `CCCCCn1cnc2c(sc3nc4c(cc32)CSC(C)(C)C4)c1=O`, the “inhibition” value was 0%.

For the molecule `CCN(CC)C(=O)C1CCCc2c1[nH]c1ccc(Cl)cc21` (stereo not drawn), the “inhibition” value is -1.51%.

As for `CC(NC(=O)C(=O)NN=C1CCCCCCC1)c1ccccc1` (stereo not drawn), the “inhibition” value was -0.5%.

Regarding `COc1ccc(NC(=O)CSc2n[nH]c(-c3ccccn3)n2)cc1`, the “inhibition” value was -3.8%.

As to `O=C(N/N=C/c1c(O)n(C2CC2)c(=S)[nH]c1=O)c1ccccc1O`, the “inhibition” value is 0.56%.

Turning to `Cc1ccc(NC(=O)CSc2nnc(C)c(=O)n2N)c(C)c1`, the “inhibition” value was 1.57%.

With `Cc1ccc(CN2CCC(n3nccc3NC(=O)CCCc3ccccc3)CC2)o1`, the “inhibition” value was 0%.

For `O=C1CCCN1CC(=O)N1CCCC(N2CCN(c3cccc(Cl)c3)CC2)C1` (stereo not drawn), the “inhibition” value was 0.67%.

For the molecule `CCNC(=O)CC1C(=O)N(c2ccc(F)cc2)C(=O)N1Cc1ccc(OC)cc1` (stereo not drawn), the “inhibition” value was 1.27%.

Consider `O=C1C=C(c2c(O)ccc3ccccc23)c2ccccc2C1=O`, for which the “inhibition” value is -2.46%.

As to `CCOC(=O)C1=C(C)n2c(s/c(=C/c3cccc([N+](=O)[O-])c3)c2=O)=NC1c1ccc(O)c(OC)c1` (stereo not drawn), the “inhibition” value was -1.27%.

Take `CCC(C(=O)N/N=C(\C)c1cccnc1)c1ccccc1` (stereo not drawn): the “inhibition” value is 0.98%.

Turning to `CN(CCCC(=O)O)c1ccc(N=Nc2ccc([N+](=O)[O-])cc2)cc1`, the “inhibition” value was 0%.

Consider `COc1cccc(C(=O)NN2c3ccccc3CCc3ccccc32)c1`, for which the “inhibition” value was 0%.

As to `N#C/C(=C/c1cn(-c2ccccc2)nc1-c1cccc(OCc2ccc(F)cc2)c1)C(=O)NCCCn1ccnc1`, the “inhibition” value is -5.59%.

Take `CC1NC(=O)NC1CCCCCC(=O)Nc1ccc(F)c(Cl)c1` (stereo not drawn): the “inhibition” value is 0%.

`CCOC(=O)C(C(C)=O)c1c(Br)c(O)c(O)c2c(C(=O)c3ccc(C)cc3)coc12` (stereo not drawn): the “inhibition” value was -2.53%.

As for `Cc1ccc(-n2c(SCC(=O)NCc3ccco3)nc3c([nH]c4ccccc43)c2=O)cc1`, the “inhibition” value is -0.49%.

As for `CC(C)CC1Nc2ncnc(N3CCN(c4ccccc4)CC3)c2N(Cc2ccccc2)C1=O` (stereo not drawn), the “inhibition” value was -0.56%.

Regarding `C[C@@H](C(=O)Nc1nc(-c2ccccn2)cs1)N1C(=O)C2CCCCC2C1=O` (stereo partly drawn), the “inhibition” value was 0.5%.

Turning to `COc1ccc(C2(c3ccc(OC)cc3)NC(=O)N(CC(=O)Nc3ccc(OC(F)F)cc3)C2=O)cc1`, the “inhibition” value was -2.95%.

Take `Cn1nc(CC(=O)NC2CCCCCC2)c2ccccc2c1=O`: the “inhibition” value was 1.25%.

With `O=C(CCS(=O)(=O)c1ccc(F)cc1)Nc1nc(-c2ccccn2)cs1`, the “inhibition” value was -4.7%.

For the molecule `COc1ccc(C2C(C#N)=C(N)Nc3onc(C(C)(C)C)c32)c(OC)c1` (stereo not drawn), the “inhibition” value is 0.25%.

Regarding `Oc1cccc(/C=N/NC(=S)Nc2cccnc2)c1O`, the “inhibition” value is 0.22%.

For `CCOC(=O)c1c(C)[nH]c(C(=O)N/N=C/c2cc([N+](=O)[O-])ccc2O)c1C`, the “inhibition” value was -1.27%.

On to `Cc1[nH]c2ccccc2c1C(c1ccccn1)c1c(C)[nH]c2ccccc12`, for which the “inhibition” value was 0.5%.

Regarding `Cc1[nH]c2ccccc2c1SCC(=O)N1CCOCC1`, the “inhibition” value was 1.25%.

For the molecule `Cc1ccc(S(=O)(=O)NCc2ccc3c(c2)cc(C)n3C)cc1`, the “inhibition” value is -2.91%.
